Activity calls are given as the source filed them. How the calls were made is not given here.

Chain of Thyrotropin receptor (Homo sapiens) (P16473 whole entry, looked up): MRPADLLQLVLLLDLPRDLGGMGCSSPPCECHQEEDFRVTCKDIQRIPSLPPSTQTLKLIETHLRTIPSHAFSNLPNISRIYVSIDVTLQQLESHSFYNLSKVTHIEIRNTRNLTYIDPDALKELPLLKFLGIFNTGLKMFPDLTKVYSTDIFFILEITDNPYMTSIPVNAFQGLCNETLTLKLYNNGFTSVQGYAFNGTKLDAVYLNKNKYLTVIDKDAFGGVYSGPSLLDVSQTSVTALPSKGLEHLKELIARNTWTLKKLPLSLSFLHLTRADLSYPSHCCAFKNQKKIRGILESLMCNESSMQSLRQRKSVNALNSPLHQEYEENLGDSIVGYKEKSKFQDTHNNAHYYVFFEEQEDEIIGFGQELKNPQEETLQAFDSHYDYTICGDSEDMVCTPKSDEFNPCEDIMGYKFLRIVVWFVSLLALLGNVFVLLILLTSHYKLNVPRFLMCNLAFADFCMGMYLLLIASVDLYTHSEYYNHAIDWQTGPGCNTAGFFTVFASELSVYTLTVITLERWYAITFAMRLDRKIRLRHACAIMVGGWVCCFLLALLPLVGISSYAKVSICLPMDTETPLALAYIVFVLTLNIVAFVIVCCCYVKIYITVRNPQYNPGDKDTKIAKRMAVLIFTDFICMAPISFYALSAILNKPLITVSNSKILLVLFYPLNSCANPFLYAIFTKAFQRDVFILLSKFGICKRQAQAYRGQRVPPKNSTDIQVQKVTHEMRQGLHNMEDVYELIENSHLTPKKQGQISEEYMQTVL

This experiment has as its target Thyrotropin receptor (Homo sapiens) (UniProt P16473). Kind of experiment: qHTS for antagonists of the Thyroid Stimulation Hormone Receptor: Hit Validation for Inverse Agonism. Conditions: hits give high values. The text has this:
The thyroid-stimulating hormone receptor (TSHR) is a member of the 7 trans-membrane-spanning receptor (7TMR) family of cell surface receptors. TSHR-mediated hyperthyroidism is important in thyroid pathology. The development of small molecule antagonists of TSHR may lead to therapeutic approaches for TSHR-mediated hyperthyroidism caused by constitutively activating mutations or stimulating auto-antibodies associated with Graves' disease. Graves' disease is the leading cause of hyperthyroidism and is caused by autoantibodies that stimulate TSHR (TsAbs) causing thyroid growth and unregulated overproduction of thyroid hormones and existing treatments have liabilities (agranulocytosis). In addition, TSHRs are known to be expressed in multiple extrathyroidal tissues including bone, brain, kidney, testis, fat and cells of the immune system but the role of the TSHR in these tissues is not clear. Therefore, TSHR antagonists/inverse agonists could be used as probes of extrathyroidal TSHR function. Finally, TSHR inverse agonists, which are a subclass of antagonists that inhibit agonist-independent (or basal or constitutive) TSHR signaling, could be used to inhibit TSH-independent signaling in patients with recurrent or metastatic thyroid cancer who are receiving thyroid hormone to suppress TSH. […]
For orientation: qHTS replaces the single test concentration by a dilution series.
Consider `COC(=O)C1=C(c2ccc(-c3ccccc3)c(F)c2)C[C@@H]2CC[C@H]1N2C(=O)NCCOc1ccccc1`, for which the max inhibition was 75% (active).

(Values after PubChem BioAssay AID602442 (National Center for Advancing Translational Sciences (NCATS), 2012).)
